Measurements as given in PubChem BioAssay (NCI).
“And” between values parts separate entries of the source, which are not always exact repeats. Identical values can stand only once. About 83,000 compounds went through this panel and 20% of them were active in at least one assay; those are over-represented in the sample as a whole.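 Treatment: one concentration, 48 hours, 96-well format. Scoring: percent growth, with anything below 10 considered active.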 The source made the active and inactive calls.

Assays:
Experiment in all cases: NCI-60 one-dose screen, 48 h (100 = growth as untreated, 0 = no growth, -100 = all killed)
Conditions in all cases: 10 µM unless noted
DU-145 prostate = system: DU-145 prostate
K-562 leukemia = system: K-562 leukemia
MALME-3M melanoma = system: MALME-3M melanoma
MDA-MB-231 breast = system: MDA-MB-231 breast
RXF 393 renal = system: RXF 393 renal
SF-268 CNS = system: SF-268 CNS
SF-295 CNS = system: SF-295 CNS
SF-539 CNS = system: SF-539 CNS
UACC-257 melanoma = system: UACC-257 melanoma
M14 melanoma = system: M14 melanoma

| Compound | growth (DU-145 prostate) | growth (K-562 leukemia) | growth (MALME-3M melanoma) | growth (MDA-MB-231 breast) | growth (RXF 393 renal) | growth (SF-268 CNS) | growth (SF-295 CNS) | growth (SF-539 CNS) | growth (UACC-257 melanoma) | growth (M14 melanoma) |
| --- | --- | --- | --- | --- | --- | --- | --- | --- | --- | --- |
| O=C(/C=C/C12c3ccccc3C(c3ccccc31)C1C(=O)NC(=O)C12)c1ccncc1 (stereo not given) | 13% (inactive) | 6.6% (active) | 37.1% (inactive) | 15% (inactive) | 13.4% (inactive) | 10.2% (inactive) | 28.4% (inactive) | 5.79% (active) | 32.3% (inactive) | 20.3% (inactive) |
| CCOc1nc(-c2ccccc2)cc2c(O)c(C(=O)N/N=C/c3ccc(N(C)C)cc3)[nH]c(=O)c12 | 120% (inactive) | 105% (inactive) | 135% (inactive) | 98.8% (inactive) | 123% (inactive) | 104% (inactive) | 111% (inactive) | 99.7% (inactive) | 125% (inactive) | 119% (inactive) |
| O=C1N=c2ccccc2=C1c1sc(=S)n(C2CC(=O)N(c3ccc(Cl)cc3)C2=O)c1O (stereo not given) | 106% (inactive) | 94.4% (inactive) | 102% (inactive) | 101% (inactive) | 116% (inactive) | 102% (inactive) | 104% (inactive) | 101% (inactive) | 105% (inactive) | 98.7% (inactive) |
| Cn1cc(C2=C(c3cccc4ccccc34)C(=O)NC2=O)c2cc(Br)ccc21 | 110% (inactive) | 87.2% (inactive) | 143% (inactive) | 113% (inactive) | 102% (inactive) | 102% (inactive) | 102% (inactive) | 121% (inactive) | 138% (inactive) | 114% (inactive) |
| CCN(CC)CC#CCOC(=O)[C@]1(C)CCC[C@]2(C)c3ccc(C(C)C)cc3CC[C@@H]12 | 91.9% (inactive) | 63.4% (inactive) | 77.2% (inactive) | 101% (inactive) | 74.5% (inactive) | 96.3% (inactive) | 92.8% (inactive) | 79.6% (inactive) | 86.2% (inactive) | 87% (inactive) |
| N#Cc1c(-c2cccc(F)c2)cc(-c2cccnc2)[nH]c1=O | 107% (inactive) | 95.3% (inactive) | 103% (inactive) | 104% (inactive) | 112% (inactive) | 103% (inactive) | 102% (inactive) | 99.3% (inactive) | 112% (inactive) | 102% (inactive) |
| CCCCCC#CC1OC23CCCCC2C(C#N)(C(=N)O3)C1(C#N)C#N (stereo not given) | 102% (inactive) | 84% (inactive) | 98% (inactive) | 95.8% (inactive) | 105% (inactive) | 102% (inactive) | 98.5% (inactive) | 100% (inactive) | 78.6% (inactive) | 93.7% (inactive) |
| N#CC1=C(N)Oc2c(sc3c(Br)cccc23)C1c1ccccn1 (stereo not given) | 51.2% (inactive) | 15.2% (inactive) | 45.4% (inactive) | 59.8% (inactive) | 13.5% (inactive) | 41.5% (inactive) | 18% (inactive) | 6.33% (active) | 51.1% (inactive) | 28.1% (inactive) |
| COc1ccc(-c2c[nH]c(C(=O)O)c2-c2cc(OC)c(OC)c(OC)c2)cc1 | 49% (inactive) | 11.7% (inactive) | 33.7% (inactive) | 57.7% (inactive) | -3.91% (active) | 64.9% (inactive) | 23.6% (inactive) | 2.29% (active) | 78.8% (inactive) | 45.7% (inactive) |
| COc1ccc(Nc2ncnc3ccc(-c4cncc(NS(C)(=O)=O)c4)cc23)cc1Cl | 46.9% (inactive) | 28.1% (inactive) | 36.2% (inactive) | 21.6% (inactive) | 26.8% (inactive) | 24.9% (inactive) | 55.8% (inactive) | 18.9% (inactive) | 37% (inactive) | 51.5% (inactive) |
| O=C(CCl)n1nnnc1Cc1ccccc1 | 110% (inactive) | 83.4% (inactive) | 106% (inactive) | 92.9% (inactive) | 112% (inactive) | 106% (inactive) | 90.7% (inactive) | 92.2% (inactive) | 88.7% (inactive) | 98.6% (inactive) |
| COc1ccc2c(c1)c(C(=O)c1nc(-c3cn(C)c4ccccc34)no1)cn2C | 111% (inactive) | 72% (inactive) | 83.4% (inactive) | 104% (inactive) | 100% (inactive) | 103% (inactive) | 90% (inactive) | 97.2% (inactive) | 89% (inactive) | 104% (inactive) |
| NC(N)=NC(N)=NCCCc1ccco1 | 115% (inactive) | 96.8% (inactive) | 96.4% (inactive) | 107% (inactive) | 114% (inactive) | 94.1% (inactive) | 93.9% (inactive) | 103% (inactive) | 99.8% (inactive) | 111% (inactive) |
| Nc1nc(N)c2c(n1)NC(c1cccc(Nc3ccnc4cc(C(F)(F)F)ccc34)c1)CC(c1ccc(F)cc1)=N2 (stereo not given) | 63.8% (inactive) | 9.19% (active) | 53.2% (inactive) | 44.8% (inactive) | 42.8% (inactive) | 52.2% (inactive) | 49.2% (inactive) | 73.8% (inactive) | 74.8% (inactive) | 27.7% (inactive) |
| COc1cc(OC)cc(-c2ccc(-c3ccc(C(=N)N)cn3)s2)c1 | 66.3% (inactive) | 0.742% (active) | 99.5% (inactive) | 81.1% (inactive) | 98.6% (inactive) | 93.9% (inactive) | 88.7% (inactive) | 83.3% (inactive) | 97.8% (inactive) | 95.7% (inactive) |
| Cc1ccc(S(=O)(=O)Nc2cc(Sc3ccccc3)c(O)c3ccccc23)cc1 | 84.3% (inactive) | 41.1% (inactive) | 77.7% (inactive) | -1.57% (active) | 105% (inactive) | 65.8% (inactive) | 96.8% (inactive) | 92.9% (inactive) | 62.8% (inactive) | 107% (inactive) |
| Cc1ccc(C(=O)c2ccc(CC(=O)N=Nc3c(O)[nH]c4ccc(OC(F)(F)F)cc34)n2C)cc1 | 102% (inactive) | 92.5% (inactive) | 126% (inactive) | 92.4% (inactive) | 104% (inactive) | 93.2% (inactive) | 101% (inactive) | 102% (inactive) | 102% (inactive) | 97.6% (inactive) |
| Cn1cc(-c2nc3c(F)cc4[nH]ncc4c3c3c2CCCC3)c(C(F)F)n1 | 78.7% (inactive) | 26% (inactive) | 77.1% (inactive) | 60.2% (inactive) | 55% (inactive) | 61.7% (inactive) | 64.7% (inactive) | 62.3% (inactive) | 90.5% (inactive) | 53.4% (inactive) |
| COC(=O)/C=C1/SC(=Nc2ccc([N+](=O)[O-])cc2)N(CCc2c[nH]c3ccccc23)C1=O | 66.8% (inactive) | 25.8% (inactive) | 86.5% (inactive) | 72.1% (inactive) | 70.4% (inactive) | 75.7% (inactive) | 84.2% (inactive) | 79.6% (inactive) | 71.6% (inactive) | 52% (inactive) |
| COc1ccc(C2Nc3nc(SC)nc(N)c3N=C3c4ccccc4CCC32)cc1 (stereo not given) | 70.9% (inactive) | 84.5% (inactive) | 108% (inactive) | 83.5% (inactive) | 122% (inactive) | 73.4% (inactive) | 105% (inactive) | 90.5% (inactive) | 122% (inactive) | 92.7% (inactive) |
| CCCN1C(=O)/C(=c2\sc3n(c2=O)C2C(NN=3)N(CC)C(=O)N2CC)c2ccccc21 (stereo not given) | 13.6% (inactive) | 9.52% (active) | 45.4% (inactive) | 13.9% (inactive) | 17.3% (inactive) | 58.7% (inactive) | 7.46% (active) | -17% (active) | 24.5% (inactive) | 17.5% (inactive) |
| O=C1C(N2CCOCC2)=C(I)C(=O)c2ncccc21 | 84.8% (inactive) | 4.52% (active) | 87.3% (inactive) | 87.1% (inactive) | 72.6% (inactive) | 71.5% (inactive) | 97.3% (inactive) | 82.7% (inactive) | 85% (inactive) | 87.1% (inactive) |
| Cc1ccc(C(=O)Nc2nc3c(s2)CN(Cc2ccccc2)CC3)cn1 | 98% (inactive) | 36.8% (inactive) | 87.1% (inactive) | 100% (inactive) | 102% (inactive) | 91% (inactive) | 89.6% (inactive) | 103% (inactive) | 92.9% (inactive) | 79.9% (inactive) |
| Cc1ccc2nc3ccccc3c(NCc3ccc(Cl)cc3)c2c1 | 51.4% (inactive) | 2.63% (active) | -14% (active) | 37.7% (inactive) | 29% (inactive) | 79.1% (inactive) | 43.7% (inactive) | 40.2% (inactive) | -2.88% (active) | -17.1% (active) |
| COCCOc1cc2ncnc(N3CCN(S(=O)(=O)c4ccccc4Cl)CC3)c2cc1OCCOC | 91.2% (inactive) | 41.3% (inactive) | 67.9% (inactive) | 74.8% (inactive) | 83.9% (inactive) | 86.2% (inactive) | 82.7% (inactive) | 88.8% (inactive) | 83.5% (inactive) | 71.9% (inactive) |
| O=C(Nc1cc(C(F)(F)F)cc(C(F)(F)F)c1)c1cc(Cl)ccc1O | 14.4% (inactive) and 5.91% (active) | 2.85% (active) and 5.08% (active) | -38.3% (active) and -37.1% (active) | -11.4% (active) and -22.8% (active) | -40% (active) and -5.38% (active) | 11.7% (inactive) and -7.95% (active) | -63.1% (active) and -66.9% (active) | -31% (active) and -18% (active) | -52.7% (active) and -18.1% (active) | -6.08% (active) and -32.7% (active) |
